The source of these data is PubChem BioAssay.

A number with no mark means an inactive call. For some of these results: Results with a measured potency or affinity are listed apart. Activity calls are given as the source filed them. Unless noted, the rule behind the calls is not given here.

Test [1] in a line: antimalarial activity against Dd2 strain (AID 2302;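 active = growth inhibition above 50% at the single 2 µM test dose, taken to imply half-maximal potency below 2 µM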;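 note: 0% = DMSO untreated growth and 100% = chloroquine plus artemisinin killed control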). To be noted: P. falciparum Dd2 in RBCs, LDH growth readout, 72 h; at 2 µM; stronger effect = higher value.
Test [2] in a line: human hepatoma cell viability loss – ATP luminescence, cytotoxicity control for P. falciparum antimalarial project, primary screen (AID 2303;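 active = inhibition above 50%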;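 note: 0% = DMSO wells and 100% = digitonin-killed cells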). To be noted: HepG2 viability, 24-48 h, at 10 µM, stronger effect = higher value.
For test [3], the target named is L-lactate dehydrogenase (Plasmodium falciparum (isolate CDC / Honduras)) (UniProt Q27743). Description: PfLDH activity inhibition – cell lysate, 3D7 strain, counter-screen for P. falciparum growth inhibition project (AID 2304).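 Note: 0% = vehicle and 100% = reference inhibitor.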 To be noted: P. falciparum 3D7 crude extract, LDH APAD/NBT absorbance; at 2 µM; stronger effect = higher value.
The nature of test [4]: inhibition of 3D7 malaria parasite growth – strain 3D7 (AID 2306).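 Note: 0% = DMSO wells and 100% = chloroquine plus artemisinin control wells.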 To be noted: P. falciparum 3D7 erythrocytic growth, LDH absorbance, 72 h; at 2 µM; stronger effect = higher value.
Test [5] has as its target Calcium-dependent protein kinase 1 (Plasmodium falciparum (isolate 3D7)) (UniProt P62344). The experiment in a line: PfCDPK1 kinase inhibitors, biochemical, TCAMS library (AID 1159585; cut-off not given, nearly all actives have IC50 up to about 0.98 µM;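 note: inhibitors leave more ATP so luminescence rises with inhibition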). The following applies: recombinant PfCDPK1, Kinase-Glo ATP depletion luminescence.
Test [6] addresses Plasmodium falciparum protein kinase 6 (PK6, PF3D7_1337100) (UniProt Q8IDW1). Description: PfPK6 kinase inhibitors, biochemical, TCAMS library (AID 1159586). To be noted: recombinant PfPK6, Kinase-Glo ATP depletion luminescence.
In test [7] the target is Protein kinase 7 (PK7), Plasmodium falciparum 3D7 (PF3D7_0213400) (UniProt Q7YTF7). The experiment in a line: inhibition of Plasmodium PK7 catalytic activity – biochemical, TCAMS antimalarial set, Kinase-Glo luminescence (AID 1159587). To be noted: recombinant PfPK7, Kinase-Glo ATP depletion luminescence.
The target in test [8] is Calcium-dependent protein kinase 4 (Plasmodium falciparum (isolate 3D7)) (UniProt Q8IBS5). The experiment in a line: PfCDPK4 kinase inhibitors, biochemical, TCAMS library (AID 1159588; cut-off not given, nearly all actives have IC50 up to about 0.91 µM). The following applies: recombinant PfCDPK4, Kinase-Glo ATP depletion luminescence.
Sequence of Calcium-dependent protein kinase 4 (Plasmodium falciparum (isolate 3D7)) (Q8IBS5 whole entry, looked up): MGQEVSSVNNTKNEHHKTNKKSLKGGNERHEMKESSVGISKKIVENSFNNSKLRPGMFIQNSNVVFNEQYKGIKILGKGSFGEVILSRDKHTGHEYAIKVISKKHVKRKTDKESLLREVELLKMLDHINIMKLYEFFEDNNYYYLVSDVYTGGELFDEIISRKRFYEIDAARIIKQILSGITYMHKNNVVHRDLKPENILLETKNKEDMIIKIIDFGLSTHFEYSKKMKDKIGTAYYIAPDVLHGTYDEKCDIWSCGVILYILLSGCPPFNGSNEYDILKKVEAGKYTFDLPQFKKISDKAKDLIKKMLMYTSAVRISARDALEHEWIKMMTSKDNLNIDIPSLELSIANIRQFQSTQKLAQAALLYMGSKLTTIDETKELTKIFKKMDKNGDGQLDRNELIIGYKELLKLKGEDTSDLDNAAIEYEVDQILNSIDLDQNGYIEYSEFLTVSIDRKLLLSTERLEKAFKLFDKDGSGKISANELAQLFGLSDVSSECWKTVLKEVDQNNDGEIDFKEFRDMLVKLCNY

Sequence of Protein kinase 7 (PK7), Plasmodium falciparum 3D7 (PF3D7_0213400) (Q7YTF7 1-343): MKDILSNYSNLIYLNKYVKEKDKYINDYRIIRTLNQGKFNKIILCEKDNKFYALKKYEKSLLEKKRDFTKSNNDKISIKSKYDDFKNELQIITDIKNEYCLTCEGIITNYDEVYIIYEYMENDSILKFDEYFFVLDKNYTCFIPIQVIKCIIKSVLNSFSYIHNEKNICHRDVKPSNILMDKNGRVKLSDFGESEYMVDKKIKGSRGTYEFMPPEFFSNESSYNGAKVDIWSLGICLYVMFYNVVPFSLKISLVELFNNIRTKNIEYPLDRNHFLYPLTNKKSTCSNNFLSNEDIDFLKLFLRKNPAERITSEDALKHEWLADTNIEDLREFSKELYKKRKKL
Sequence of Plasmodium falciparum protein kinase 6 (PK6, PF3D7_1337100) (Q8IDW1 1-305): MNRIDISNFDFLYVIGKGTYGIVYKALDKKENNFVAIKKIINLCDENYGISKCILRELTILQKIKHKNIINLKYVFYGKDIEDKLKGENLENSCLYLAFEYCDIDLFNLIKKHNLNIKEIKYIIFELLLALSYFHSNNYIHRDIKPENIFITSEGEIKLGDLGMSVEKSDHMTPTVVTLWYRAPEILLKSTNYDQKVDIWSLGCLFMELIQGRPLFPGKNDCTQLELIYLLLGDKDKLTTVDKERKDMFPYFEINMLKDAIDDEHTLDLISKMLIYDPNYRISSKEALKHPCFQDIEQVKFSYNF
Sequence of Calcium-dependent protein kinase 1 (Plasmodium falciparum (isolate 3D7)) (P62344 whole entry, looked up): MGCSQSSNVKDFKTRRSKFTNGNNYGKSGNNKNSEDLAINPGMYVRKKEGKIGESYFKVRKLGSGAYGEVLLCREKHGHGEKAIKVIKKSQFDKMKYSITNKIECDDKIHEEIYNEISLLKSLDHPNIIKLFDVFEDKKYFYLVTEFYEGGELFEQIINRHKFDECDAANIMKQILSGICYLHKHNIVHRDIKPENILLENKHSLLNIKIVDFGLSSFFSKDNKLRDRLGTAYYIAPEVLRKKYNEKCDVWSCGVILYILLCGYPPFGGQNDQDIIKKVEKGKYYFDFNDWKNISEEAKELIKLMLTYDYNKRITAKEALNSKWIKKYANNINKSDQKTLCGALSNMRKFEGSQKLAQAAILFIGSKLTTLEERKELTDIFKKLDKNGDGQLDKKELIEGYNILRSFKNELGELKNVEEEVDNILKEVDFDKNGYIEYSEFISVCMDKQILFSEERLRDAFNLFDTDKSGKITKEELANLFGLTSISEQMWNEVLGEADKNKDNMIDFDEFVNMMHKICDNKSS
Sequence of L-lactate dehydrogenase (Plasmodium falciparum (isolate CDC / Honduras)) (Q27743 whole entry, looked up): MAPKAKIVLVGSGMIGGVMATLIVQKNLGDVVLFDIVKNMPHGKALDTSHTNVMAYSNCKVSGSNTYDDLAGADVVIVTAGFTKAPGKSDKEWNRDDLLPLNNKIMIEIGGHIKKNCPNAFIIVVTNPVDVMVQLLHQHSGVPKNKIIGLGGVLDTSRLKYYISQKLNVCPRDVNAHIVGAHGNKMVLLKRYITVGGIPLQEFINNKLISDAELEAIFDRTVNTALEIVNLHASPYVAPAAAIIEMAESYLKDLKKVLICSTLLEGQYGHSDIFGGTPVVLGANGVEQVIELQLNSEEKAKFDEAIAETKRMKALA

Consider `CCCCCC(C)c1cc(O)c2c(c1)OC(C)(C)C=C2C1=CCN(Cc2ccccc2)CC1` (stereo not given), for which the growth inhibition in test [1] and in test [4] was 96% (active) each time. Further, the results for the inhibition in test [2] and in test [3] were 13% and -5%, respectively. For the same compound, the result in test [5], in test [6], in test [7] and in test [8] was inactive.
Turning to `Nc1ccnc2ccc(NC(=O)CCCCCc3ccccc3)cc12`, the results for the growth inhibition in test [1] and in test [4] were 30% and 96% (active), respectively. For the same compound, the inhibition in test [2] was 47%; in test [3] it was 3%. The result in test [5], in test [6], in test [7] and in test [8] was inactive.
Turning to `O=C1c2ccccc2C(=O)N1c1ccc(S(=O)(=O)N2CCOCC2)cc1`, the figures for the growth inhibition in test [1] and in test [4] were -1% and 94% (active), respectively. Besides, the inhibition in test [2] was -1%; in test [3] it was 3%. Moreover, the result in test [5], in test [6], in test [7] and in test [8] was inactive.
As for `COc1ccc2nccc([C@@H](O)CN3CCC(NC(=O)/C=C/c4ccc5cc(C)[nH]c5c4)CC3)c2c1`, the results for the growth inhibition in test [1] and in test [4] were 93% (active) and 97% (active), respectively. Moreover, the values for the inhibition in test [2] and in test [3] were 7% and -6%, respectively. Further, the outcome in test [5], in test [6], in test [7] and in test [8] was inactive.
In the case of `O=C(N[C@H]1CCN(CCc2ccc(O[C@H]3CCNC3)cc2)C1)c1ccc(Cl)c(Cl)c1`, the growth inhibition in test [1] is 5%; in test [4] it was 96% (active). The results for the inhibition in test [2] and in test [3] were 18% and -3%, respectively. The result in test [5], in test [6], in test [7] and in test [8] was inactive.
Regarding `COc1cc2nc(NC3CCN(Cc4ccccc4)CC3)nc(N)c2cc1OC`, the growth inhibition in test [1] was 30%; in test [4], 101% (active). Moreover, the values for the inhibition in test [2] and in test [3] were 27% and -2%, respectively. The result in test [5], in test [6], in test [7] and in test [8] was inactive.
As for `O=C1c2ccccc2-n2c1nc1ccccc1c2=O`, the growth inhibition is 80% (active) in test [1] and 93% (active) in test [4]. Moreover, the results for the inhibition in test [2] and in test [3] were 9% and 4%, respectively. In addition, the outcome in test [5], in test [6], in test [7] and in test [8] was inactive.
`Cc1ccc(-c2nnc3c4ccccc4c(C)nn23)cc1S(=O)(=O)N1CCN(CCO)CC1`: the figures for the growth inhibition in test [1] and in test [4] were 62% (active) and 85% (active), respectively. The results for the inhibition in test [2] and in test [3] were 16% and -4%, respectively. The result in test [5], in test [6], in test [7] and in test [8] was inactive.
Turning to `Cc1ccccc1C1CCN(C2CCC(NC(=O)c3ccc(-c4cccs4)s3)CC2)CC1` (stereo not given), the growth inhibition is 54% (active) in test [1] and 101% (active) in test [4]. For the same compound, the inhibition was 58% (active) in test [2] and -2% in test [3]. In addition, the outcome in test [5], in test [6], in test [7] and in test [8] was inactive.
As for `Cc1ccc(Oc2c(-c3ccccc3CN3CCCC3CN(C)C)cnn(C)c2=O)cn1` (stereo not given), the values for the growth inhibition in test [1] and in test [4] were 9% and 88% (active), respectively. The inhibition in test [2] is -1%; in test [3] it was -4%. In addition, the result in test [5], in test [6], in test [7] and in test [8] was inactive.
For `ON=C1c2cc(OCCN3CCCCC3)c(Cl)cc2-c2cc(Cl)c(OCCN3CCCCC3)cc21`, the growth inhibition in test [1] was 98% (active); in test [4], 97% (active). Further, the inhibition is 99% (active) in test [2] and 5% in test [3]. Further, the result in test [5], in test [6], in test [7] and in test [8] was inactive.
Regarding `CCN1C(=O)N(CCC(C)C)C2(CCN(Cc3ccc(OC)cc3O)CC2)C1=O`, the growth inhibition in test [1] is 77% (active); in test [4], 89% (active). Besides, the inhibition was 13% in test [2] and 4% in test [3]. Further, the outcome in test [5], in test [6], in test [7] and in test [8] was inactive.
Regarding `COc1cccc(-c2ccc(C(=O)NC3CCN(Cc4ccc(C(C)(C)C)cc4)CC3)s2)c1`, the values for the growth inhibition in test [1] and in test [4] were 23% and 85% (active), respectively. Further, the inhibition in test [2] was 43%; in test [3], -2%. For the same compound, the outcome in test [5], in test [6], in test [7] and in test [8] was inactive.
As to `CCc1cn2c3c(cc(C(=O)N[C@@H](Cc4ccccc4)[C@H](O)CNC4CCCCC4)cc13)N(C)S(=O)(=O)C2`, the growth inhibition in test [1] and in test [4] was 99% (active) each time. The inhibition was 20% in test [2] and 0% in test [3]. Also, the result in test [5], in test [6], in test [7] and in test [8] was inactive.
In the case of `CC(C)CCN1CCCN(Cc2ccc(C(=O)Nc3ccc(F)c(F)c3)cc2)CC1`, the growth inhibition was 27% in test [1] and 88% (active) in test [4]. The inhibition in test [2] is 36%; in test [3], 5%. Further, the outcome in test [5], in test [6], in test [7] and in test [8] was inactive.
On to `O=C(Nc1ccccc1O)c1ccc(S(=O)(=O)c2ccc(Cl)cc2)cc1`, for which the values for the growth inhibition in test [1] and in test [4] were 85% (active) and 90% (active), respectively. Besides, the inhibition in test [2] was 18%; in test [3], -7%. Also, the result in test [5], in test [6], in test [7] and in test [8] was inactive.
For the compound `COc1cccc(CN2CCC(C(=O)Nc3ccc(-c4nc5ccccc5[nH]4)cc3)CC2)c1`, the growth inhibition is 84% (active) in test [1] and 101% (active) in test [4]. In addition, the inhibition in test [2] was 9%; in test [3], -3%. Besides, the outcome in test [5], in test [6], in test [7] and in test [8] was inactive.
For the compound `COc1ccc(Nc2ncc3c(-c4cccc(NC(=O)c5ccc(N)cc5)c4)c[nH]c3n2)cc1OC`, the growth inhibition in test [1] was 31%; in test [4], 84% (active). For the same compound, the inhibition in test [2] was 83% (active); in test [3], -3%. In addition, the outcome in test [5], in test [6], in test [7] and in test [8] was inactive.
With `CCOC(=O)c1ccc(NC(=O)Nc2cccc(-c3ccc(-c4nc5ccc(C(F)(F)F)cc5[nH]4)cc3)c2)cc1`, the values for the growth inhibition in test [1] and in test [4] were 99% (active) and 101% (active), respectively. In addition, the inhibition is 62% (active) in test [2] and -4% in test [3]. In addition, the result in test [5], in test [6], in test [7] and in test [8] was inactive.
Turning to `COc1ccccc1CCNc1nc(C)cc(N[C@@H](CC(C)C)C(=O)NCc2cccc(F)c2)n1`, the growth inhibition in test [1] is 79% (active); in test [4] it was 94% (active). For the same compound, the inhibition in test [2] is 20%; in test [3] it was -3%. For the same compound, the result in test [5], in test [6], in test [7] and in test [8] was inactive.
